HTR2A ag: mouse HTR2A agonism via beta-arrestin recruitment; P35363; CHO-K1 mHTR2A beta-arrestin complementation, luminescence; percent of 30 µM serotonin response; activation, % at 7.6 µM; hit rate 0.66% among 360,000; AID 624169;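 active = activation above a run cutoff, the mean activation of all tested compounds plus 3 SD, cut at about 14% in these data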;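 note: 0% = plate median of compound wells and 100% = 30 µM serotonin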
Rtt109 HAT inh: inhibitors of Candida albicans Rtt109/Vps75 histone acetyltransferase; purified Rtt109/Vps75, ThioGlo CoA-SH fluorescence, 4 h; inhibition, % at 34.9 µM; AID 540336; hit rate 0.16% among 330,000; Q5AAJ8;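 active = inhibition of at least 50% in every replicate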
TLR4 MyD88 comp: inhibitors of human TLR4-MyD88 binding | HeLa CL3-4 TLR4/MyD88 BLA complementation, FRET ratio | inhibition, % at 8.4 µM | hit rate 0.18% among 200,000; in the data active = inhibition above about 25%;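 note: 0% = vehicle and 100% = reference inhibitor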
TLR9-MyD88 block: TLR9-MyD88 interaction inhibition | Q9NR96+Q99836 | CHO BLA complementation TLR9-MyD88, CCF4 FRET ratio | inhibition, % at 4.98 µM | hit rate 0.21% among 340,000;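 active = inhibition above the mean over all tested compounds plus 3 SD, cut at about 21% in these data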;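 note: 0% = DMSO only wells and 100% = clavulanate BLA inhibitor control wells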
NOD2 RIPK2 PPI: blocks binding of human NOD2 to RIPK2. CHO BLA complementation NOD2-RIPK2, CCF4 ratio. O43353. inhibition, % at 4.98 µM. hit rate 0.38% among 360,000. AID 624267; in the data active = inhibition above about 21%;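 note: 0% = vehicle only and 100% = reference blocker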
LANA-H2B inh: blocks KSHV LANA binding to histone H2A/H2B. cell-free LANA-H2A/H2B peptide, fluorescence polarization. inhibition, % (no concentration beside the values). hit rate 0.6% among 320,000; in the data active = inhibition mostly above about 10%, no sharp cut-off; inactive = mostly below about 6.7%
MOR ag counter: counter-screen for mouse HTR2A agonists: human mu opioid receptor agonists. shares compounds with HTR2A ag. U2OS OPRM1 beta-arrestin PathHunter, luminescence; DMSO 0%, DAMGO 9.3 µM 100%. activation, % at 9.3 µM. hit rate 5.3% among 2,300;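 active = mean activation above the mean of DMSO-only wells plus 3 SD, cut at about 0.5% in these data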
Target sequence (P35372 whole entry, looked up): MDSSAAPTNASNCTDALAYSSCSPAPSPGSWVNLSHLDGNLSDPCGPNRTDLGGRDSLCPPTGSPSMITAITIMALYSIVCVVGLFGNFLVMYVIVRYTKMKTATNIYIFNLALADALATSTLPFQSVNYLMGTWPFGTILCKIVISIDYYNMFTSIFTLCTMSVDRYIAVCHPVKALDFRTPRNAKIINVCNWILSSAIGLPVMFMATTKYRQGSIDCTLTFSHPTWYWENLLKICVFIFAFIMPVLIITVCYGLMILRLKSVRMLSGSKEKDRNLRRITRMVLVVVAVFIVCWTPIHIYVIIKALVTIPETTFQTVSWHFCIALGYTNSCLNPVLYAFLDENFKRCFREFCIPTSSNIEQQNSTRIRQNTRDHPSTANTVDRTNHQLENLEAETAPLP
HTR2A ag conf: mouse HTR2A agonism confirmed | activation, % at 7.6 µM | shares compounds with HTR2A ag | hit rate 19% among 2,300 | CHO-K1 PathHunter beta-arrestin recruitment, luminescence; DMSO 0%, 30 µM serotonin 100%;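 active = mean activation across triplicates above the hit threshold derived in the original primary screen, cut at about 15% in these data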
* marks the source's active call; other numbers are inactive results. Rows were chosen to be rich in hits. Some 1.8% of all compounds tested hit in one or more screens of this group.

`CC(=O)N1c2ccccc2C(C)(c2ccccc2)CC1(C)C` (stereo unspecified) gave HTR2A ag 1, Rtt109 HAT inh -3, TLR4 MyD88 comp -1, TLR9-MyD88 block 5, NOD2 RIPK2 PPI 0 and LANA-H2B inh 0.
`Cc1nnc(SCc2cc(=O)[nH]c(=S)[nH]2)s1` gave HTR2A ag 16*, TLR4 MyD88 comp 5, TLR9-MyD88 block 13, NOD2 RIPK2 PPI 6, LANA-H2B inh 3, MOR ag counter 0 and HTR2A ag conf -4.
Cc1ccc(S(=O)(=O)N2CCOCC2)cc1NC(=O)CNCc1cccnc1 was read as HTR2A ag 28*, Rtt109 HAT inh -3, TLR9-MyD88 block -8, NOD2 RIPK2 PPI -10, LANA-H2B inh -3, MOR ag counter -1 and HTR2A ag conf 75*.
For COc1ccc(CN2CCN(c3ncccn3)CC2)c(OC)c1 the results were HTR2A ag 39*, Rtt109 HAT inh 0, TLR4 MyD88 comp 1, TLR9-MyD88 block -4, NOD2 RIPK2 PPI 3, LANA-H2B inh 1, MOR ag counter 0 and HTR2A ag conf 99*.
Screening CC1(Cc2ccc(C(F)(F)F)o2)C(=O)Nc2cc(-c3ccc(F)cc3F)ccc21 (stereo unspecified) returned HTR2A ag 1 and NOD2 RIPK2 PPI -11.
`COc1ccc(-c2csc(Cc3nnc4n3CCCCC4)n2)cc1OC` gave HTR2A ag 15*, Rtt109 HAT inh -8, TLR4 MyD88 comp 0, TLR9-MyD88 block 4, NOD2 RIPK2 PPI -5, LANA-H2B inh -1, MOR ag counter -1 and HTR2A ag conf 0.
`CCCNC(=O)C1(C)CCCN(C(=O)c2ccccc2F)C1` (stereo unspecified) gave HTR2A ag 17*, NOD2 RIPK2 PPI -11, MOR ag counter -1 and HTR2A ag conf -3.
For COc1ccc(CCNC(=O)c2ccccc2NC(=O)c2ccco2)cc1OC the results were HTR2A ag 24*, Rtt109 HAT inh 2, TLR4 MyD88 comp 0, TLR9-MyD88 block 5, NOD2 RIPK2 PPI 1, LANA-H2B inh 0, MOR ag counter -1 and HTR2A ag conf -3.
Screening O=C1OCCOC2CCCc3oc(C4=CCCCC4)c1c32 (stereo unspecified) returned HTR2A ag 4 and NOD2 RIPK2 PPI -3.
COC(=O)CN1C(c2ccc(Cl)cc2)=Nc2ccc(Cl)cc2C1c1ccccc1 (stereo unspecified) was read as HTR2A ag 15*, Rtt109 HAT inh -3, TLR4 MyD88 comp 3, TLR9-MyD88 block -3, NOD2 RIPK2 PPI -5, LANA-H2B inh 9, MOR ag counter 0 and HTR2A ag conf -1.
For O=C(c1cccc(S(=O)(=O)NCc2ccccc2)c1)N1CCN(Cc2ccccc2)CC1 the results were HTR2A ag -4, Rtt109 HAT inh -4, TLR4 MyD88 comp -1, TLR9-MyD88 block -5, NOD2 RIPK2 PPI -12 and LANA-H2B inh 2.
CC(C)(C)OC(=O)NCCCC[C@H](NC(=O)c1[nH]cnc1C(=O)Nc1ccc(CNC(=O)OC(C)(C)C)cc1)C(=O)OC(C)(C)C was read as LANA-H2B inh -1.
CC(NC(=O)Nc1nnc(C(F)(F)F)s1)(C(F)(F)F)C(F)(F)F was read as HTR2A ag 16*, Rtt109 HAT inh 2, TLR4 MyD88 comp 1, TLR9-MyD88 block -7, NOD2 RIPK2 PPI 7, LANA-H2B inh 7, MOR ag counter 0 and HTR2A ag conf 14.
For Cc1ccc2nc(-c3ccc(NS(C)(=O)=O)cc3)cc(-c3ccccc3)c2c1 the results were HTR2A ag 5, Rtt109 HAT inh -1, TLR4 MyD88 comp 10, TLR9-MyD88 block 6, NOD2 RIPK2 PPI 2 and LANA-H2B inh 1.
CCCS(=O)(=O)NC(=O)C1(C)CCN(C(=O)C2(c3ccc(Cl)cc3)CCCC2)C1 (stereo unspecified) was read as HTR2A ag 16*, NOD2 RIPK2 PPI 4, MOR ag counter 0 and HTR2A ag conf 2.
For CN1CCN(S(=O)(=O)c2ccc(C(F)(F)F)cc2)C(c2ccccc2)C1 (stereo unspecified) the results were HTR2A ag 15*, Rtt109 HAT inh 6, TLR9-MyD88 block -7, NOD2 RIPK2 PPI 4, MOR ag counter 0 and HTR2A ag conf -1.
For Cc1ccc(CNc2ncnc3ccc(-c4ccc(CO)o4)cc23)o1 the results were HTR2A ag 1 and NOD2 RIPK2 PPI -2.
For COc1ccc(OC)c(CN2C(=O)c3ccccc3C2c2nnnn2C2CCCC2)c1 (stereo unspecified) the results were HTR2A ag 0 and NOD2 RIPK2 PPI -1.
`CC/C(=N\NC(=O)C1CCCC1)c1ccc(Br)cc1` gave HTR2A ag 18*, Rtt109 HAT inh -13, TLR9-MyD88 block -2, NOD2 RIPK2 PPI -6, LANA-H2B inh -1, MOR ag counter -1 and HTR2A ag conf -2.
Screening CNC(=O)c1ccc(CNC(=O)OCC(F)(F)F)cc1 returned HTR2A ag 25*, Rtt109 HAT inh -10, TLR4 MyD88 comp 2, TLR9-MyD88 block -4, NOD2 RIPK2 PPI -12, LANA-H2B inh -2, MOR ag counter 0 and HTR2A ag conf 2.
`CC(=O)N1CCc2cc(C(=O)CN3CCC(C)CC3)ccc21` gave HTR2A ag 2, Rtt109 HAT inh 7, TLR4 MyD88 comp -1, TLR9-MyD88 block -3, NOD2 RIPK2 PPI 0 and LANA-H2B inh -3.
For Cc1cccc(NC(=O)CSc2nnc(-c3ccc(S(=O)(=O)N4CCOCC4)cc3)n2C)c1 the results were HTR2A ag 29*, Rtt109 HAT inh 3, TLR4 MyD88 comp 0, TLR9-MyD88 block -2, NOD2 RIPK2 PPI -22, LANA-H2B inh 5, MOR ag counter 0.8* and HTR2A ag conf 1.
`Cc1ccc(C(=O)Nc2cc(=O)n(C)c(=O)n2C)cc1C` gave HTR2A ag 16*, Rtt109 HAT inh -2, TLR4 MyD88 comp 8, TLR9-MyD88 block 1, NOD2 RIPK2 PPI 4, MOR ag counter 0 and HTR2A ag conf -2.
Cc1ccc(NC(=O)CN2C(=O)N/C(=C\c3ccco3)C2=O)cc1 was read as HTR2A ag -3, Rtt109 HAT inh 1, TLR9-MyD88 block -1, NOD2 RIPK2 PPI -2 and LANA-H2B inh 8.
Screening CCCCCCCCN1C(=O)[C@H](CC(=O)N2CCN(C(=O)C3CC3)CC2)C[C@@]2(C(=O)OC)CCCCC=C12 returned HTR2A ag -4 and NOD2 RIPK2 PPI -5.
